Experimental data reported in PubChem BioAssay AID1159580 (chemical genetic matrix, 2015).
Among all 5,500 compounds or so, about 2,000 (36%) were called active. About 18% were inconclusive and are not listed. No stated cut-off is given here; in the data, active means normalized growth mostly below about 0.91 (no sharp cut-off); inconclusive means no clear call, values can overlap the other calls; inactive means mostly above about 0.92. This is one part of the list.

Assay: chemical genetic growth profiling, strain panel (AID 1159580);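 further: tested at 20 µM; growth read once vehicle control cultures reached saturation at 30 °C; 1 = growth at the plate median or of vehicle wells; lower values mean less growth of the strain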
Settings: S. cerevisiae deletion strains, growth OD

Measured: normalized growth

N[C@@H](Cn1oc(=O)[nH]c1=O)C(=O)O
inactive: locus YAL013W, strain DEP1, hits give low values 1.01 | locus YAL040C, strain CLN3, hits give low values 0.975 | locus YCL061C, strain MRC1 (second series), hits give low values 0.991 | locus YDR150W, strain NUM1, hits give low values 0.996 | locus YDR363W, strain ESC2, hits give low values 0.968 | locus YER002W, strain NOP16, hits give low values 0.979 | locus YGR078C, strain PAC10, hits give low values 0.979 | locus YMR263W, strain SAP30, hits give low values 1.01 | locus YMR307W, strain GAS1, hits give low values 1.02 | locus YNL153C, strain GIM3, hits give low values 0.996 | locus YNL175C, strain NOP13, hits give low values 0.99 | locus YNL197C, strain WHI3, hits give low values 0.972 | locus YNL224C, strain SQS1, hits give low values 0.989 | locus YOR083W, strain WHI5 (second series), hits give low values 0.961
